Results filed as inconclusive are left out. A call without a number means that no potency is given here. Some compounds were tested as several samples or in several runs, with calls that do not always agree. Activity calls are given as the source filed them. Calls follow the shape of the dose curve; as a rule, active = well fitted cell-killing curve with a large enough effect in the repeat runs; inconclusive = weak or mixed curves; inactive = flat fitted curve, though single readings scatter.
Test: qHTS assay to identify small molecule antagonists of the estrogen related receptor (ERR) signaling pathway from Tox21 library - cell viability counter screen (AID 1224834); also: nearly all actives have a fitted effect of over 30% in size
Conditions: ERR reporter cells viability, CellTiter-Fluor, 17.5 h; series mostly up to 92.4 µM
Description: National Center for Advancing Translational Sciences [NCATS]
NIH Chemical Genomics Center [NCGC]
U.S. Environmental Protection Agency [EPA]
National Institutes of Environmental Health Sciences [NIEHS]
National Toxicology Program [NTP]
U.S. Food and Drug Administration [FDA]
Estrogen related receptors (ERRs), the first orphan nuclear receptors discovered, play an important role in the control of cellular energy metabolism. ERRs are required for high-energy production in response to the environmental challenges. ERR-alpha was also identified as an adverse marker for breast cancer progression; ERR-alpha-positive tumors have a poor prognosis. To screen and to identify environmental compounds that perturb the ERR signaling pathways could provide valuable information for potential therapeutic or preventive measures in the treatment of metabolic disease. To differentiate true ERR antagonists or agonist from cytotoxic substances, the assay is multiplexed with cell viability assay.
Tox21 Assay Protocol Summary:
The ERR cells were dispensed at 2,000 cells/5 ul/well in 1536-well white plates using a Multidrop dispenser. After the assay plates were incubated at a 37 C/5% CO2 incubator for 6 hours, 23 nL of compounds dissolved in DMSO, positive and negative controls or DMSO only was transferred to the assay plate by a pin tool. The plates were incubated at 37 C for 17.5 hours. 1 ul/well of CellTiter-Fluor reagent was added into the assay plates using a Flying Reagent Dispenser. After 30-minute incubation at 37 C/5% CO2, the fluorescence intensity in the plates was measured using a ViewLux plate reader.
Potency is read from the fitted curve at half-maximal effect.

| SMILES | Potency |
| --- | --- |
| O=[N+]([O-])c1cc(C(F)(F)F)ccc1Cl | inactive |
| N#CCC(=O)O | inactive |
| NC(N)=S | inactive |
| OCc1ccc(Cl)cc1Cl | inactive |
| CC(=O)CC(=O)N(C)C | inactive |
| CC(=O)c1nccs1 | inactive |
| Cc1ccc([N+](=O)[O-])cc1N | inactive |
| Cc1ccccc1C=O | inactive |
| CCCCC(CC)COC(=O)c1ccc(C(=O)OCC(CC)CCCC)cc1 (stereo not given) | inactive |
| CC(C)=CCC/C(C)=C/C=O | inactive |
| CC1=CC(=O)CC(C)(C)C1 | 22.3 µM (active) and inactive |
| CCCN(CCC)C(=O)SCC | inactive |
| C=C(C)CC(C)(C)C | inactive |
| CN1CCCC1=O | inactive |
| CCCOCC(C)O (stereo not given) | inactive |
| C[n+]1ccn(CCO)c1 | inactive |
| COc1c2ccoc2cc2oc(=O)ccc12 | inactive |
| CC(=O)OC/C=C(\C)CCC=C(C)C | inactive |
| COC(=O)/C=C\C(=O)OC | inactive |
| CCCCCNCCCCC | inactive |

| SMILES | Potency |
| --- | --- |
| NC(=O)NC(N)=O | inactive |
| COc1ccc2cc3[n+](cc2c1OC)CCc1cc2c(cc1-3)OCO2 | 27.5 µM (active) |
| CCc1cccc(CC)c1N | inactive |
| Nc1cccc(C(F)(F)F)c1 | inactive |
| C[Si](C)(C)N[Si](C)(C)C | inactive |
| CCOC(=O)CC(=O)OCC | inactive |
| CC(=O)OCc1ccc2c(c1)OCO2 | inactive |
| CC/C(C)=N/O | inactive |
| CC(C=O)Cc1ccc(C(C)(C)C)cc1 (stereo not given) | inactive |
| O=c1n(CCCN2CCN(c3cccc(Cl)c3)CC2)nc2ccccn12 | inactive |
| CCCCCCCCO | inactive |
| Cc1ccncc1 | inactive |
| CC(C)(C)NC[C@H](O)COc1nsnc1N1CCOCC1 | inactive |
| CCOC(=O)c1ccc(O)cc1 | inactive |
| Brc1ccc(Oc2ccc(Br)cc2)cc1 | inactive |
| CS(=O)(=O)c1ccc(Cl)cc1 | inactive |
| COc1c(Cl)ccc(Cl)c1C(=O)O | inactive |
| NC1CCCCC1N (stereo not given) | inactive |
| C=CC(=O)NCOCCCC | inactive |
| O=C(Cl)c1ccc(C(=O)Cl)cc1 | inactive |

Reference: PubChem BioAssay (Tox21)
